About 83,000 compounds went through this panel and 20% of them were active in at least one assay; those are over-represented in the sample as a whole.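 96-well plates, one dose, 48 hours. Percent growth reported; active if below 10.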 Calls of active or inactive are those of the source.
Experiments:
Assay in all cases: NCI-60 one-dose screen, 48 h (100 = growth as untreated, 0 = no growth, -100 = all killed)
Conditions in all cases: 10 µM unless noted
SR leukemia = system: SR leukemia
RPMI-8226 leukemia = system: RPMI-8226 leukemia
OVCAR-8 ovarian = system: OVCAR-8 ovarian
OVCAR-5 ovarian = system: OVCAR-5 ovarian
OVCAR-4 ovarian = system: OVCAR-4 ovarian
SK-OV-3 ovarian = system: SK-OV-3 ovarian
IGROV1 ovarian = system: IGROV1 ovarian
OVCAR-3 ovarian = system: OVCAR-3 ovarian
HS 578T breast = system: HS 578T breast
NCI/ADR-RES ovarian = system: NCI/ADR-RES ovarian
T-47D breast = system: T-47D breast
BT-549 breast = system: BT-549 breast
MDA-MB-435 melanoma = system: MDA-MB-435 melanoma
SW-620 colon = system: SW-620 colon
MCF7 breast = system: MCF7 breast
HCT-116 colon = system: HCT-116 colon
HCC-2998 colon = system: HCC-2998 colon
KM12 colon = system: KM12 colon

Measured: growth

COc1ccccc1N1CCN(C(=O)c2ccc3nc(NC(=O)c4ccc(NCCc5ccccc5)c([N+](=O)[O-])c4)sc3c2)CC1
inactive: RPMI-8226 leukemia 92.3% | OVCAR-8 ovarian 81.6% | OVCAR-5 ovarian 93.6% | SK-OV-3 ovarian 92.4% | IGROV1 ovarian 91.8% | OVCAR-3 ovarian 70.3% | HS 578T breast 48.5% | NCI/ADR-RES ovarian 89.6% | T-47D breast 73.2% | BT-549 breast 80.3% | MDA-MB-435 melanoma 89.4% | SW-620 colon 75.1% | MCF7 breast 70.8% | HCT-116 colon 57.7% | HCC-2998 colon 110% | KM12 colon 79%
active: SR leukemia 3.74% | OVCAR-4 ovarian 2.92%

COc1cnccc1-c1nc2ccc3[nH]ncc3c2c2c1CCCC2
active: SR leukemia 8.78% | HS 578T breast -1.02%
inactive: RPMI-8226 leukemia 61.6% | OVCAR-8 ovarian 69.1% | OVCAR-5 ovarian 74.8% | OVCAR-4 ovarian 85.9% | SK-OV-3 ovarian 41.9% | IGROV1 ovarian 33.4% | OVCAR-3 ovarian 84.3% | NCI/ADR-RES ovarian 64.2% | T-47D breast 68.4% | BT-549 breast 43.3% | MDA-MB-435 melanoma 13.2% | SW-620 colon 28.1% | MCF7 breast 43.5% | HCT-116 colon 23.8% | HCC-2998 colon 58.4% | KM12 colon 21.4%

CC(C)Cc1ccc(C(C)C(=O)NCc2ccc(Cn3c(=O)sn(-c4ccc(Cl)cc4)c3=O)cc2)cc1 (stereo not given)
inactive: SR leukemia 72.2% | RPMI-8226 leukemia 83.9% | OVCAR-8 ovarian 79.5% | OVCAR-5 ovarian 89.3% | OVCAR-4 ovarian 47.4% | SK-OV-3 ovarian 92% | IGROV1 ovarian 92.2% | OVCAR-3 ovarian 91.5% | HS 578T breast 71.8% | NCI/ADR-RES ovarian 90.3% | T-47D breast 54.9% | BT-549 breast 95.1% | MDA-MB-435 melanoma 84.8% | SW-620 colon 59.8% | MCF7 breast 66.9% | HCT-116 colon 75.6% | HCC-2998 colon 96.2% | KM12 colon 69.8%

NC(=O)c1ccc[n+](CC(=O)N2CCN(c3cc4c(cc3F)c(=O)c(C(=O)O)cn4C3CC3)CC2)c1
inactive: SR leukemia 32.2% | RPMI-8226 leukemia 74.3% | OVCAR-8 ovarian 92.8% | OVCAR-5 ovarian 114% | OVCAR-4 ovarian 74.8% | SK-OV-3 ovarian 117% | IGROV1 ovarian 99.4% | OVCAR-3 ovarian 69.4% | HS 578T breast 91.1% | NCI/ADR-RES ovarian 99.8% | T-47D breast 99.1% | BT-549 breast 87.3% | MDA-MB-435 melanoma 75.2% | MCF7 breast 62.4% | HCT-116 colon 37.1% | KM12 colon 90.1%
active: SW-620 colon 6.58%

O=C1CCCCCCCCC(O)C(O)CCCC(c2cccs2)O1 (stereo not given)
inactive: RPMI-8226 leukemia 87.1% | OVCAR-8 ovarian 99% | OVCAR-5 ovarian 95.3% | OVCAR-4 ovarian 78.8% | SK-OV-3 ovarian 82.1% | IGROV1 ovarian 97.8% | OVCAR-3 ovarian 102% | HS 578T breast 103% | NCI/ADR-RES ovarian 91.1% | T-47D breast 71.8% | BT-549 breast 122% | MDA-MB-435 melanoma 99.3% | SW-620 colon 103% | MCF7 breast 95.9% | HCT-116 colon 89.8% | KM12 colon 100%
active: SR leukemia -12.3%

CC(O)(CO)c1ccccc1 (stereo not given)
inactive: SR leukemia 112% | RPMI-8226 leukemia 113% | OVCAR-8 ovarian 100% | OVCAR-5 ovarian 94.9% | OVCAR-4 ovarian 103% | SK-OV-3 ovarian 106% | IGROV1 ovarian 97.2% | OVCAR-3 ovarian 112% | HS 578T breast 100% | NCI/ADR-RES ovarian 103% | T-47D breast 102% | BT-549 breast 93.6% | MDA-MB-435 melanoma 99.1% | SW-620 colon 103% | MCF7 breast 98.7% | HCT-116 colon 98.3% | KM12 colon 103%

COc1cc(C2NC(c3cc(OC)c(OC)c(OC)c3)C(C#N)(C#N)C2(C#N)C#N)cc(OC)c1OC (stereo not given)
inactive: SR leukemia 118% | RPMI-8226 leukemia 102% | OVCAR-8 ovarian 106% | OVCAR-5 ovarian 96.4% | OVCAR-4 ovarian 100% | SK-OV-3 ovarian 102% | IGROV1 ovarian 106% | OVCAR-3 ovarian 110% | HS 578T breast 89.2% | NCI/ADR-RES ovarian 97.8% | T-47D breast 96.4% | BT-549 breast 101% | MDA-MB-435 melanoma 101% | SW-620 colon 95.8% | MCF7 breast 95.5% | HCT-116 colon 91.1% | KM12 colon 99.5%

Clc1cc(Cl)cc(N2N=C(c3cccc(Nc4ccncc4)c3)CC2c2ccccc2)c1 (stereo not given)
active: SR leukemia 5.16% | OVCAR-8 ovarian 2.42% | MDA-MB-435 melanoma -38.9% | SW-620 colon -68.6% | MCF7 breast -11% | HCC-2998 colon -58.8% | KM12 colon -8.16%
inactive: RPMI-8226 leukemia 28.5% | OVCAR-5 ovarian 80.4% | OVCAR-4 ovarian 55.7% | SK-OV-3 ovarian 84.7% | IGROV1 ovarian 39.5% | OVCAR-3 ovarian 67.4% | HS 578T breast 80.2% | NCI/ADR-RES ovarian 72.1% | T-47D breast 77.7% | BT-549 breast 78.2%

CCC1(CC)NC(=O)c2c(c3ccc(Cl)c(Cl)c3n2C)C1C#N (stereo not given)
inactive: RPMI-8226 leukemia 88.6% | OVCAR-8 ovarian 93.6% | OVCAR-5 ovarian 81.4% | OVCAR-4 ovarian 91.8% | SK-OV-3 ovarian 91.7% | IGROV1 ovarian 74.6% | OVCAR-3 ovarian 94.6% | HS 578T breast 97.1% | NCI/ADR-RES ovarian 91.5% | T-47D breast 78.5% | BT-549 breast 90.6% | MDA-MB-435 melanoma 99.2% | SW-620 colon 102% | MCF7 breast 97.9% | HCT-116 colon 76.3% | KM12 colon 99.4%
active: SR leukemia 5.94%

O=C(CN1CCOCC1)Nc1ccc2ncnc(Nc3ccc(Oc4cccc(F)c4)c(Cl)c3)c2c1
inactive: SR leukemia 84.1% | RPMI-8226 leukemia 55.7% | OVCAR-8 ovarian 68.6% | OVCAR-5 ovarian 68.7% | OVCAR-4 ovarian 73.4% | SK-OV-3 ovarian 13.9% | IGROV1 ovarian 19.9% | OVCAR-3 ovarian 55.6% | HS 578T breast 86.6% | NCI/ADR-RES ovarian 60% | T-47D breast 23.9% | BT-549 breast 86.2% | MDA-MB-435 melanoma 85.4% | SW-620 colon 100% | MCF7 breast 71.1% | HCT-116 colon 73.5% | KM12 colon 90.1%

Clc1nc(Cl)c2ncn(CCOCCn3cnc4c(Cl)nc(Cl)nc43)c2n1
active: SR leukemia -75.9% | RPMI-8226 leukemia -52.8% | OVCAR-8 ovarian -83.2% | OVCAR-5 ovarian -85% | OVCAR-4 ovarian -86.1% | SK-OV-3 ovarian -98.3% | IGROV1 ovarian -95.6% | OVCAR-3 ovarian -97.4% | HS 578T breast -42.5% | NCI/ADR-RES ovarian -56% | T-47D breast -53.9% | BT-549 breast -94.1% | MDA-MB-435 melanoma -90.1% | SW-620 colon -86.9% | MCF7 breast -48.9% | HCC-2998 colon -87.5% | KM12 colon -85.9%

COc1ccc(/C=C/C(=O)c2ccc(Nc3ncnc4ccccc34)cc2)cc1OC
active: RPMI-8226 leukemia -11.4% | MDA-MB-435 melanoma 7.77%
inactive: SR leukemia 16.7% | OVCAR-8 ovarian 65% | OVCAR-5 ovarian 103% | OVCAR-4 ovarian 85.5% | SK-OV-3 ovarian 102% | IGROV1 ovarian 76.3% | OVCAR-3 ovarian 74.9% | HS 578T breast 110% | NCI/ADR-RES ovarian 78.1% | T-47D breast 78.6% | BT-549 breast 56.3% | SW-620 colon 27.5% | MCF7 breast 16.1% | HCC-2998 colon 29.9% | KM12 colon 16.3%

Cc1ccc2[nH]c(=S)n(-c3ccc(S(=O)(=O)Nc4ccc(Cl)nn4)cc3)c(=O)c2c1
inactive: SR leukemia 94.2% | RPMI-8226 leukemia 103% | OVCAR-8 ovarian 97.7% | OVCAR-5 ovarian 103% | OVCAR-4 ovarian 110% | SK-OV-3 ovarian 108% | IGROV1 ovarian 105% | OVCAR-3 ovarian 108% | HS 578T breast 94.4% | NCI/ADR-RES ovarian 103% | T-47D breast 96.7% | BT-549 breast 83.3% | MDA-MB-435 melanoma 102% | SW-620 colon 96.2% | MCF7 breast 95% | HCC-2998 colon 104% | KM12 colon 104%

CCN(CC)CCCC(C)Nc1c2c(nc3ccc(OC)cc13)CCCC2 (stereo not given)
inactive: SR leukemia 93.6% | RPMI-8226 leukemia 100% | OVCAR-8 ovarian 105% | OVCAR-5 ovarian 90.2% | OVCAR-4 ovarian 103% | SK-OV-3 ovarian 119% | IGROV1 ovarian 98.1% | OVCAR-3 ovarian 102% | HS 578T breast 93.5% | NCI/ADR-RES ovarian 96.8% | T-47D breast 113% | BT-549 breast 101% | MDA-MB-435 melanoma 103% | SW-620 colon 103% | MCF7 breast 91.4% | HCT-116 colon 73.6% | KM12 colon 106%

COc1ccc(-c2nc(N=Nc3c(O)[nH]c4ccccc34)nc(N3CCOCC3)c2C#N)cc1
inactive: SR leukemia 41.7% | RPMI-8226 leukemia 60.2% | OVCAR-8 ovarian 44.2% | OVCAR-5 ovarian 81.9% | OVCAR-4 ovarian 59.5% | SK-OV-3 ovarian 66.8% | IGROV1 ovarian 87.8% | OVCAR-3 ovarian 67.4% | HS 578T breast 47.5% | NCI/ADR-RES ovarian 59.7% | T-47D breast 65.4% | BT-549 breast 62.8% | MDA-MB-435 melanoma 79.1% | SW-620 colon 66.8% | MCF7 breast 60.6% | HCC-2998 colon 95% | KM12 colon 73.4%

CC[C@H](CC[C@@H](C)[C@H]1CC[C@H]2[C@@H]3CC=C4C[C@@H](OCCc5nn[nH]n5)CC[C@]4(C)[C@H]3CC[C@]12C)C(C)C
inactive: SR leukemia 105% | RPMI-8226 leukemia 113% | OVCAR-8 ovarian 108% | OVCAR-5 ovarian 108% | OVCAR-4 ovarian 104% | SK-OV-3 ovarian 96.8% | IGROV1 ovarian 100% | OVCAR-3 ovarian 103% | HS 578T breast 113% | NCI/ADR-RES ovarian 98.3% | T-47D breast 90.2% | BT-549 breast 116% | MDA-MB-435 melanoma 112% | SW-620 colon 121% | MCF7 breast 101% | HCT-116 colon 95.1% | KM12 colon 100%
